Results published in PubChem BioAssay (NCATS).
Inconclusive results are not listed. A number with no mark means an inactive call. Calls come from the whole dose curve; as a rule, active = well fitted inhibition curve with a large enough effect; inconclusive = small, poorly fitted or top-dose-only effect; inactive = no such curve, though single readings can be large or run the other way.

tested on: Zika virus NS2B-NS3 protease (unlinked complex); experiment: Primary screen GU Rhodamine qHTS for Zika virus inhibitors: Unlinked NS2B-NS3 protease assay (AID 1347159); settings: Recombinant ZIKV NS2B-NS3 protease, Rhodamine110 substrate fluorescence; series mostly up to 107 µM; activity change, negative = inhibition: at the top concentration; note: nearly all actives have a fitted effect of over 60% in size
Method in brief: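 In dose–response format, inhibition of unlinked protease (25 nM) was measured with 1.5 microM bis-peptide Rhodamine110 substrate. Aprotinin served as the intraplate control.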
% is set by controls: 0 for no effect and ±100 for the full control effect.

Row | SMILES | activity change, negative = inhibition
1 | C=C1C(OC2OCC(O)C(O)C2O)CC2C(C)(C)C(O)CCC2(C)C1CC/C(C)=C\CO (stereo not given) | -17.8% [at 57.1 µM]
2 | C/C(=C\CC[C@@H](C)[C@H]1CC(O)[C@@]2(C)C3CC[C@H]4C(C)(C)[C@@H](OC5OCC(O)C(O)C5OC5OC(CO)C(O)C(O)C5O)CC[C@@]45C[C@@]35CC(O)[C@]12C)C(=O)O (stereo not given in full) | 2.79% [at 32.5 µM]
3 | CC(C)NCC(C(=O)N1CCN(c2ncnc3c2C(C)CC3O)CC1)c1ccc(Cl)cc1 (stereo not given) | 7.6%
4 | OC[C@H]1O[C@@H](O[C@H]2[C@H](OCc3ccccc3)O[C@H](CO[C@@H]3OC[C@@H](O)[C@H](O)[C@H]3O)[C@@H](O)[C@@H]2O)[C@H](O)[C@@H](O)[C@@H]1O | -10.1% [at 57.1 µM]
5 | COC(=O)N[C@@H](C)CNc1nccc(-c2cn(C(C)C)nc2-c2cc(Cl)cc(NS(C)(=O)=O)c2F)n1 | 4.4%
6 | CC1OC(OC2C(C)OC(OC3C(OC(=O)C45CCC(C)(C)CC4C4=CCC6C7(C)CCC(OC8OC(C(=O)O)C(O)C(O)C8OC8OC(CO)C(O)C(OC9OC(C)C(O)C(O)C9O)C8O)C(C)(CO)C7CCC6(C)C4(C)CC5)OC(CO)C(O)C3O)C(O)C2O)C(O)C(O)C1O (stereo not given) | 1.27% [at 19.1 µM]
7 | COC(=O)c1ccc(OC(CO)C(O)c2ccc(O)c(OC)c2)c(OC)c1 (stereo not given) | -1.7%
8 | C[C@@H]1O[C@@H](O[C@H]2[C@H](OC(=O)[C@]34CCC(C)(C)C[C@H]3C3=CCC5[C@@]6(C)C[C@H](O)[C@H](O[C@@H]7O[C@H](CO)[C@@H](O)[C@H](O)[C@H]7O)[C@@](C)(CO)C6[C@H](O)C[C@@]5(C)[C@]3(C)C[C@H]4O)OC[C@H](O)[C@@H]2O)[C@H](O)[C@H](O)[C@H]1O[C@@H]1OC[C@@H](O)[C@H](O[C@H]2OC[C@](O)(CO)[C@H]2O)[C@H]1O (stereo not given in full) | 7.01% [at 19.1 µM]
9 | CC1CCCCN1S(=O)(=O)c1ccc(N2CCCC2=O)cc1 (stereo not given) | 9.37%
10 | O=C(CC(c1ccccc1)c1ccccc1)N1CCN(C(c2ccccc2)c2ccccc2)CC1 | -13.4%
11 | CC(C)C(C#N)O[C@@H]1O[C@H](CO[C@@H]2O[C@@H](C)[C@H](O)[C@@H](O)[C@H]2O)[C@@H](O)[C@H](O)[C@H]1O (stereo not given in full) | 1.61% [at 57.1 µM]
12 | O=C(O)C(O[C@@H]1O[C@H](CO[C@@H]2O[C@H](CO)[C@@H](O)[C@H](O)[C@H]2O)[C@@H](O)[C@H](O)[C@H]1O)c1ccccc1 (stereo not given in full) | 17.2% [at 57.1 µM]
13 | CC(=O)/C=C/[C@H]1[C@](C)(O)[C@@H](O)[C@H](OC(C)=O)C2C(C)(C)CCC[C@@]21C (stereo not given in full) | -0.771%
14 | CC(C)=CCC(O)/C(C)=C/CO[C@@H]1O[C@H](CO)[C@@H](O)[C@H](O)[C@H]1O (stereo not given in full) | 49.5%
15 | COC(=O)CC1CC(c2ccc(O)cc2)=NO1 (stereo not given) | 16.5%
16 | COC(=O)[C@@H](O)[C@H]1[C@@]2(C)CC3(O)[C@@H](C(=O)[C@H]2O)[C@]24O[C@]25CC(=O)O[C@@H](c2ccoc2)[C@]5(C)CCC4[C@]13C (stereo not given in full) | 3.85% [at 57.1 µM]
17 | Cc1[nH]c2ccccc2c1CCNC(=O)c1ccccc1F | 13.4%
18 | C[C@@H]1O[C@@H](O[C@@H]2[C@@H](O[C@@H]3O[C@@H](C)[C@H](O[C@@H]4OC[C@H](O)[C@H](O[C@@H]5OC[C@@H](O)[C@H](O)[C@H]5O)[C@H]4O)[C@@H](O[C@@H]4OC[C@](O)(CO)[C@H]4O)[C@H]3O)[C@H](OC(=O)[C@]34CCC(C)(C)C[C@H]3C3=CCC5[C@@]6(C)C[C@H](O)[C@H](O[C@@H]7O[C@H](CO[C@@H]8OC[C@H](O)[C@H](O)[C@H]8O)[C@@H](O)[C@H](O)[C@H]7O)C(C)(C)C6CC[C@@]5(C)[C@]3(C)C[C@H]4O)OC[C@H]2O)[C@H](O)[C@H](O)[C@H]1O (stereo not given in full) | 11.8% [at 19.1 µM]
19 | CC(C)(C)NC(=O)[C@@H](c1cccnc1)N(C(=O)c1ccco1)c1ccc(C(C)(C)C)cc1 | 0%
20 | Cc1ccc(F)cc1C(=O)Nc1ccc(C(=O)N2Cc3cccn3Cc3ccccc32)c(Cl)c1 | 0%

Row | SMILES | activity change, negative = inhibition
21 | CC1=C(CO)C(=O)O[C@@H]([C@@H](C)[C@H]2CC[C@H]3[C@@H]4C[C@H]5O[C@]56[C@@H](O)C=CC(=O)[C@]6(C)[C@H]4CC[C@]23C)C1 | 23.4% [at 57.1 µM]
22 | C[C@@H]1CC[C@]2(C(=O)O[C@@H]3O[C@H](CO)[C@@H](O)[C@H](O)[C@H]3O)CC[C@]3(C)C(=CCC4[C@@]5(C)C[C@@H](O)[C@H](O)[C@@](C)(C(=O)O[C@H]6[C@H](O)C[C@@]7(C)C(CC[C@]8(C)C7CC=C7[C@H]9[C@](C(=O)O[C@@H]%10O[C@H](CO)[C@@H](O)[C@H](O)[C@H]%10O)(CC[C@@H](C)[C@@]9(C)O)CC[C@]78C)[C@@]6(CO)C(=O)O)C5CC[C@]43C)[C@@H]2[C@]1(C)O (stereo not given in full) | -16.4% [at 19.1 µM]
23 | COc1ccc(-c2nc(-c3ccc(-c4cccc(Cl)c4)o3)[nH]c2-c2ccc(OC)cc2)cc1 | 8.88%
24 | O=C(NCc1cccc(O)c1)Nc1nc(-c2ccncc2)cs1 | -4.34%
25 | C/C=C1\[C@H](O[C@@H]2O[C@H](CO)[C@@H](O)[C@H](O)[C@H]2O)OC=C(C(=O)OC)[C@H]1CC(=O)O | 12.9% [at 57.1 µM]
26 | CCOc1cc(C(=O)N2CCC(N3CCN(C)CC3)CC2)ccc1Nc1ncc2c(n1)N(C1CCCC1)c1ccccc1C(=O)N2C | 40.9%
27 | C/C1=C\CC[C@H](C)CCO[C@@H]2O[C@H](CO[C@@H]3OC[C@](O)(COC1=O)[C@H]3O)[C@@H](O)[C@H](O)[C@H]2O | -11.9% [at 57.1 µM]
28 | C[C@@H]1O[C@@H](O[C@@H]2CO[C@@H](O[C@H]3CC[C@@]4(C)C(CC[C@]5(C)C4CC=C4[C@@H]6CC(C)(C)CC[C@]6(C(=O)O[C@@H]6O[C@H](CO)[C@@H](O)[C@H](O)[C@H]6O)CC[C@]45C)[C@]3(C)CO)[C@H](O)[C@H]2O[C@@H]2O[C@H](CO)[C@@H](O)[C@H](O)[C@H]2O)[C@H](O)[C@H](O)[C@H]1O (stereo not given in full) | 0.188% [at 32.5 µM]
29 | C[C@]12C[C@@H](O)[C@@H]3C[C@@]1(O[C@@H]1O[C@H](CO)[C@@H](O)[C@H](O)[C@H]1O)[C@]3(COC(=O)c1ccccc1)C(=O)O2 | -24.3% [at 57.1 µM]
30 | COC(=O)C1=CO[C@@H](O[C@@H]2O[C@H](CO)[C@@H](O)[C@H](O)[C@H]2O)C2C1C(=O)C[C@H]2C (stereo not given in full) | -0.0858%
31 | O=C(O)CC(=O)OC[C@H]1O[C@@H](Oc2ccc3c(c2)OC[C@H]2c4cc5c(cc4O[C@@H]32)OCO5)[C@H](O)[C@@H](O)[C@@H]1O | 14.1% [at 57.1 µM]
32 | C[C@@H]1O[C@@H](OC[C@H]2O[C@@H](Oc3cc(O)cc4c3C(=O)C(O)(Cc3ccc(O)cc3)O4)[C@H](O)[C@@H](O)[C@@H]2O)[C@H](O)[C@H](O)[C@H]1O (stereo not given in full) | 25.6% [at 32.5 µM]
33 | CC(C)c1c2cc(-c3ccnc(NC4CCC(NC5CCOCC5)CC4)n3)ccc2nn1C (stereo not given) | 20.9%
34 | CC(=O)O[C@@H]1[C@@H](OC(=O)/C=C/c2ccccc2)[C@@H](OC(C)=O)[C@H](O[C@H]2[C@@H]3C=CO[C@@H](O[C@@H]4O[C@H](CO)[C@@H](O)[C@H](O)[C@H]4O)[C@@H]3[C@@]3(CO)O[C@@H]23)O[C@H]1C | 24.7% [at 32.5 µM]
35 | CNC(=O)c1cc(Oc2ccc3nc(N[C@@H]4CCCC[C@H]4O)sc3c2)ccn1 | -5.08%
36 | CC(C)[C@@](C)(O)[C@@H]1CN(c2nc(-c3[nH]nc4ncccc34)c(F)cc2Cl)CCN1 | 142%
37 | CC(C)C1=CC2C(CC[C@]2(C)O)[C@](C)(O)CC1 (stereo not given in full) | 10.4%
38 | CCC(COC)n1nnc2c(Nc3ccc(OC)cc3C)nc(C)cc21 (stereo not given) | 3.05%
39 | Cc1ccc(Cc2c(C)nc3nc(SCC(=O)NCCN4CCNCC4)nn3c2C)cc1 | -23.9%
40 | Cc1cc(C)c2c(N)c(C(=O)NCc3ccc(Cl)cc3)sc2n1 | 47.1%
